# Results: PubChem BioAssay AID651928 (Vanderbilt Specialized Chemistry Center, 2012)
# Calls of active or inactive are those of the source. No rule for the calls is given here.
# Target: Histone deacetylase 4 (Homo sapiens) (UniProt P56524)
# Experiment: recombinant HDAC4 deacetylase inhibitors – biochemical, HDAC isoform panel, selectivity assay for E-cadherin restoration project, profiling panel (AID 651928)
# Conditions: recombinant HDAC4, fluorogenic substrate deacetylation; series mostly up to 10 µM
# Histone deacetylase 4 (Homo sapiens), sequence (P56524 whole entry, looked up, canonical isoform): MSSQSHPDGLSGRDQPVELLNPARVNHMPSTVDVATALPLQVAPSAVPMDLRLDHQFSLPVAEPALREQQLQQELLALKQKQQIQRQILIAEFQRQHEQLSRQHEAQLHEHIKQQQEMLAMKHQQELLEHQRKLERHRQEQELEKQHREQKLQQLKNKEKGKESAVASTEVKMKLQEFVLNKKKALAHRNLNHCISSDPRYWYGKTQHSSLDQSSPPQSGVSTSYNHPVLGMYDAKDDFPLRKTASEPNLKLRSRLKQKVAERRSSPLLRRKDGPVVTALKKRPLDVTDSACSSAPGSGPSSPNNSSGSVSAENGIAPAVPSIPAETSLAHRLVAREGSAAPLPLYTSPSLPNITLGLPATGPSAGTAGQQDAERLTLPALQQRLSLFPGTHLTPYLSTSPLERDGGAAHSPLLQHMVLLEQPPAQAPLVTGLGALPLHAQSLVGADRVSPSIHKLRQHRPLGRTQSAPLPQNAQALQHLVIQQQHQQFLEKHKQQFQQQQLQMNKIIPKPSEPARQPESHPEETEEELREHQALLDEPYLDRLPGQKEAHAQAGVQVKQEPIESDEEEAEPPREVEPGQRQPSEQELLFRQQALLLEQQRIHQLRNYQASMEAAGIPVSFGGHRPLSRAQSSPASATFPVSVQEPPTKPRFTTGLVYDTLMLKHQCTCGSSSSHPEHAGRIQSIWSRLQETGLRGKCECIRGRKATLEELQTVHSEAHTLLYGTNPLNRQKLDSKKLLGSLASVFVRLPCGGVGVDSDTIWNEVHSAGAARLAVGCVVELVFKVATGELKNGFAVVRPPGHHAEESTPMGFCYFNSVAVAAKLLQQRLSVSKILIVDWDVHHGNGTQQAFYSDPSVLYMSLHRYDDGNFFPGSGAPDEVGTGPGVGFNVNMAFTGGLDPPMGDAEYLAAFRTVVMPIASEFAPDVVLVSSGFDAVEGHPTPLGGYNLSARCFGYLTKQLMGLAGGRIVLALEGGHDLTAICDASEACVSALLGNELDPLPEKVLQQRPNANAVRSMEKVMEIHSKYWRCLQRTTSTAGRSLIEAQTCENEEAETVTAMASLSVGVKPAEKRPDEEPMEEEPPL
smiles,measurement,value
O=C(NCCCNC(=O)c1ccc[nH]c1=O)c1cc(-c2ccccc2)on1,outcome,inactive
